Records with an inconclusive call do not appear. Calls of active or inactive are those of the source. Unless noted, the call rests on the fitted dose curve; in most records, active means well fitted curve in the direction sought with a large enough effect in the repeat runs; inconclusive means weak or mixed curves; inactive means no such curve, though single readings can be large; an effect the other way counts as inactive or inconclusive.
Tests used:
[1] = qHTS assay for small molecules that induce genotoxicity in human embryonic kidney cells expressing luciferase-tagged ATAD5 (AID 651632); further: nearly all actives have a fitted effect of over 15% in size
Method in brief: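 Test compounds were delivered by pin tool onto HEK293T reporter cells (2,000/well) expressing ATAD5 fused to luciferase. After 16 hr at 37C, 5% CO2, Amplite was added for 30 min at room temperature and luminescence was measured.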

[2] = qHTS assay for small molecule agonists of the p53 signaling pathway - cell viability (AID 651633; calls by dose curve;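 further: p53RE-bla HCT reporter cells with a stable beta-lactamase p53 reporter; series mostly up to about 83 µM; nearly all actives have a fitted effect of over 30% in size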)
Method in brief: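 p53RE-bla cells, seeded at 4,000 per well and rested 5 h at 37 C/5% CO2, received compounds in DMSO for 16 h at 37 C. CellTiter-Glo was then added, and luminescence was read after 30 min at room temperature to gauge cytotoxicity.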

[3] = qHTS assay for small molecules that induce genotoxicity in human embryonic kidney cells expressing luciferase-tagged ATAD5 - cell viability (AID 651634; calls by dose curve; further: nearly all actives have a fitted effect of over 25% in size)
Method in brief: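 Quantitative high-throughput format. HEK293T cells expressing ATAD5 fused to luciferase were plated at 2,000 cells/well and treated 15.5 hr with compound versus DMSO. Viability was determined by fluorescent live-cell protease substrate, 30 min at 37C.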

[4] = qHTS assay for small molecule disruptors of the mitochondrial membrane potential - cell viability (AID 720634; calls by dose curve;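 further: human HepG2 liver cancer cells; series mostly up to about 83 µM; nearly all actives have a fitted effect of over 20% in size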)
Method in brief: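 Same-well counter-screen: following the MMP dye addition, CellTiter-Glo was added to 1 hr compound-treated HepG2 cells and luminescence read after 30 min at room temperature.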

[5] = qHTS assay for small molecule disruptors of the mitochondrial membrane potential (AID 720635)
Method in brief: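 HepG2 cells (2,000/well) attached overnight at 37C, then took compound for 1 hr at 37C, 5% CO2. Mito-MPS dye was added for 30 min; fluorescence was read at 490/535 nm (monomers) and 540/590 nm (aggregates).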

[6] = qHTS assay to test for compound auto fluorescence at 590 nm (red) in HepG2 cells (AID 720674)
Method in brief: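 Rose Bengal sodium served as the red fluorophore standard. HepG2 monolayers (overnight attachment, MEM with 10% FBS) were exposed to test compounds for 1 hr at 37 C and read at Ex 540/Em 590 nm.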

[7] = qHTS assay to test for compound auto fluorescence at 535 nm (green) in HepG2 cells (AID 720675)
[8] = qHTS assay to test for compound auto fluorescence at 460 nm (blue) in HEK293 cells (AID 720678)
Method in brief: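 Auto fluorescence in the blue band was quantified as triamterene equivalency. HEK293 cells were seeded at 2,000/well, dosed after a 4-5 hr attachment, and kept overnight at 37C before the 405/460 nm reading.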

[9] = qHTS assay to test for compound auto fluorescence at 590 nm (red) in HEK293 cells (AID 720679)
Method in brief: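 Autofluorescence equivalency to Rose Bengal sodium, 540/590nm, in HEK293 cells exposed overnight to 23 nL compound per well.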

[10] = qHTS assay for small molecule agonists of the p53 signaling pathway (AID 651631; calls by dose curve; further: nearly all actives have a fitted effect of over 15% in size)
Method in brief: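 Fluorescence intensity from cleaved LiveBLAzer B/G substrate (2 h, room temperature) served as the signal. Beforehand, HCT-116 reporter cells bearing p53 response elements were treated 16 h at 37 °C with DMSO-dissolved compounds.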

Measured: Potency

COc1cc(NC(=O)CC(C)=O)c(OC)cc1Cl
inactive: [1] | [2] | [3] | [4] | [5] | [6] | [7] | [8] | [9]

CS(=O)(=O)c1ccc(Cl)cc1
inactive: [2] | [3] | [4] | [5] | [6] | [7] | [8] | [9]

C=CC(C)(C)C
inactive: [10] | [1] | [2] | [3] | [4] | [6] | [7] | [8] | [9]

NC1CCCCC1N (stereo unspecified)
inactive: [10] | [2] | [3] | [6] | [7] | [8] | [9]

CN1Cc2c(N)cccc2C(c2ccccc2)C1 (stereo unspecified)
inactive: [1] | [3] | [4] | [5] | [6] | [7] | [8] | [9]

Clc1cccc(Cl)c1NC1=NCCN1
inactive: [10] | [2] | [3] | [4] | [5] | [6] | [7] | [8] | [9]

NCCNCCNCCN
inactive: [10] | [2] | [3] | [4] | [5] | [6] | [7] | [8] | [9]

O=C(NCC1CCCCN1)c1cc(OCC(F)(F)F)ccc1OCC(F)(F)F (stereo unspecified)
inactive: [10] | [2] | [4] | [5] | [6] | [7] | [8] | [9]

CC[N+](CC)(CC(=O)Nc1c(C)cccc1C)Cc1ccccc1
inactive: [1] | [2] | [3] | [4] | [6] | [7] | [8] | [9]

C[n+]1ccn(CCO)c1
inactive: [1] | [2] | [3] | [4] | [5] | [6] | [7] | [8] | [9]

CC1=CC(=O)CC(C)(C)C1
inactive: [10] | [2] | [3] | [4] | [5] | [6] | [7] | [8] | [9]

OCCOCCOCCOCCOCCO
inactive: [10] | [2] | [3] | [4] | [5] | [6] | [7] | [8] | [9]

Cc1ncc(CO)c(CO)c1O
inactive: [10] | [2] | [3] | [4] | [5] | [6] | [7] | [8] | [9]

— PubChem BioAssay (Tox21)
